# Source: PubChem BioAssay
# Values joined by “and” are separate entries in the source; they are usually repeats but may differ in a detail not shown here. Equal entries are not always repeated. Records with an inconclusive call do not appear. Active and inactive are the calls of the source.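 Rule for the calls, unless noted: active = normalized viability below 100% at a tested concentration; inactive = the rest.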
# How the values were obtained:
# [1] = P. berghei load reduction in hepatocytes – cell-based, HepG2, luciferase luminescence, HepG2 viability, primary screen (AID 624349; in the data active = parasite load remaining mostly below about 12%, no sharp cut-off; inactive = mostly above about 10%;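 note: 100% = mean of DMSO negative control wells on the same plate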); conditions: P. berghei liver stage in HepG2, luciferase luminescence, concentration not given here; parasite load remaining: stronger effect = lower value; viability: measured here: HepG2 viability without parasites
# [2] = Wnt pathway potentiators raising nuclear beta-catenin – imaging, WNT3A-conditioned medium, mouse C2C12, NPC library, primary screen (AID 1117326; in the data active = nuclear beta-catenin stimulation mostly above about 4.2%, no sharp cut-off; inactive = mostly below about 10%); conditions: stronger effect = higher value
# [3] = stimulators of insulin release from INS-1E, primary screen, cell-based, 5 mM glucose, NPC library (AID 1117329;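 active = compound raises insulin release from rat beta cells at 5 mM glucose, no numeric limit stated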); conditions: rat INS-1E insulin secretion, at 10 µM, stronger effect = higher value
# [4] = growth inhibition of GSK3B-pretreated HCT116 cells – cell-based, CellTiter-Glo, 0.2 to 20 µM (AID 1117336;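 active = compounds lowering colon cancer cell viability after pretreatment blocking the GSK3B kinase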); conditions: HCT116 viability after GSK3B inhibitor, at 20 µM, stronger effect = higher value
# [5] = inhibition of endothelial tube formation, primary screen, imaging, VEGF stimulated, CD31 staining, tube area, NPC library (AID 1117340;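 active = compound that reduces growth-factor-driven endothelial tube area in a mixed cell culture, no cutoff stated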); conditions: VEGF-stimulated ADSC/ECFC co-culture, at 10 µM, stronger effect = higher value
# [6] = GLP1 release stimulators, primary, NCI-H716, NPC library (AID 1117341;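 active = compound raises GLP1 secretion from the human gut endocrine cells, with no numeric limit stated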); conditions: NCI-H716 cells, at 10 µM, stronger effect = higher value
# [7] = HCT116 colon cancer cell growth inhibition, primary screen, CellTiter-Glo luminescence, NPC library (AID 1117342;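 active = compounds that lower survival of HCT116 colon cancer cells in the luminescence readout, no numeric limit stated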); conditions: at 20 µM (top of the series)
# [8] = reduced SW480 viability measured with CellTiter-Glo, NPC library, primary (AID 1117343;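 active = compounds that lower viability of the colon cancer cells in the luminescence readout, with no numeric limit stated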); conditions: CellTiter-Glo luminescence; at 20 µM (top of the series) unless noted
# [9] = NPC library primary testing for decreased DLD-1 cell viability via CellTiter-Glo (AID 1117346;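 active = compounds that lower survival of DLD-1 colon cancer cells in the luminescence readout, no cutoff given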); conditions: DLD-1 viability, CellTiter-Glo luminescence; at 20 µM (top of the series)
# [10] = viability loss in pontine glioma line – cell-based, SU-DIPG-XVII, MIPE5.0, CellTiter-Glo, qHTS, dose response (AID 1347060; cut-off not given, nearly all actives have AC50 up to about 26 µM;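 for AC50: cells exposed to compound for 48 hours before viability readout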); conditions: CellTiter-Glo ATP luminescence
# [11] = viability loss in pontine glioma line – cell-based, SU-DIPG-XIII, MIPE4.0, CellTiter-Glo, qHTS, dose response (AID 1347061; cut-off not given, nearly all actives have AC50 up to about 37 µM;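 note: cells exposed to compound for 48 hours before readout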); conditions: CellTiter-Glo ATP luminescence
# [12] = growth inhibition of DIPG cells – cell-based, MIPE5.0 library, qHTS (AID 1347068; cut-off not given, nearly all actives have IC50 up to about 30 µM); conditions: SU-DIPG-XXV viability
# [13] = viability loss with induced miR-34 in A549 – imaging, A549 dox-inducible miR-34, nuclei and caspase counts, primary screen (AID 1347080;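 active = compounds whose cell count with miR-34 switched on is under 0.7 times the count with it off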); conditions: A549 miR-34 inducible, Hoechst nuclei count, 48 h
# [14] = MELAS cybrid and Rieske KO viability enhancers – cell-based, MELAS cybrids, Rieske KO mouse fibroblasts, CellTiter-Glo, primary screen (AID 1508586;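 active = mean z-score across replicates of 1.96 or higher in either the MELAS or the Rieske mutant cell line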;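 note: z relative to plate mean and SD of compound and empty wells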); conditions: low glucose
# [15] = drug combination growth inhibition, ovarian cancer – cell-based, oncology-focused library, rucaparib conditional, profiling panel (AID 1508598); conditions: patient-derived ovarian cancer cells, CellTiter-Glo viability, 144 h, stronger effect = lower value
# [16] = galactose survival enhancers in mitochondrial complex I cybrids – cell-based, galactose medium, ATP luminescence, primary screen (AID 1645843;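 active = z-score of at least 1.8 in each of two replicates, scored against plate mean and spread of sample wells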;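 note: positive z means more ATP and so rescue of galactose-driven cybrid death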); conditions: complex I mutant cybrid cells, 72 h, stronger effect = higher value
# [17] = viability loss in pontine glioma line – cell-based, SU-DIPG-IV, MIPE4.0, CellTiter-Glo, qHTS, dose response (AID 1347063; cut-off not given, nearly all actives have AC50 up to about 30 µM;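 note: compound exposure lasted 48 hours before the viability readout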); conditions: CellTiter-Glo ATP luminescence
# [18] = target: NAD(+) hydrolase SARM1 (Homo sapiens) (UniProt Q6SZW1); assay: blocking NAD cleavage by SARM1 SAM-TIR – cell lysate, NAD-Glo luminescence (AID 1508614;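 active = compound whose remaining NAD level is above about 45 nM, limit read from the data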;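 note: higher remaining NAD means stronger inhibition of SARM1 NADase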); conditions: SAM-TIR HEK293T lysate NADase, at 1 µM, stronger effect = higher value
# Chain of NAD(+) hydrolase SARM1 (Homo sapiens) (Q6SZW1 whole entry, looked up): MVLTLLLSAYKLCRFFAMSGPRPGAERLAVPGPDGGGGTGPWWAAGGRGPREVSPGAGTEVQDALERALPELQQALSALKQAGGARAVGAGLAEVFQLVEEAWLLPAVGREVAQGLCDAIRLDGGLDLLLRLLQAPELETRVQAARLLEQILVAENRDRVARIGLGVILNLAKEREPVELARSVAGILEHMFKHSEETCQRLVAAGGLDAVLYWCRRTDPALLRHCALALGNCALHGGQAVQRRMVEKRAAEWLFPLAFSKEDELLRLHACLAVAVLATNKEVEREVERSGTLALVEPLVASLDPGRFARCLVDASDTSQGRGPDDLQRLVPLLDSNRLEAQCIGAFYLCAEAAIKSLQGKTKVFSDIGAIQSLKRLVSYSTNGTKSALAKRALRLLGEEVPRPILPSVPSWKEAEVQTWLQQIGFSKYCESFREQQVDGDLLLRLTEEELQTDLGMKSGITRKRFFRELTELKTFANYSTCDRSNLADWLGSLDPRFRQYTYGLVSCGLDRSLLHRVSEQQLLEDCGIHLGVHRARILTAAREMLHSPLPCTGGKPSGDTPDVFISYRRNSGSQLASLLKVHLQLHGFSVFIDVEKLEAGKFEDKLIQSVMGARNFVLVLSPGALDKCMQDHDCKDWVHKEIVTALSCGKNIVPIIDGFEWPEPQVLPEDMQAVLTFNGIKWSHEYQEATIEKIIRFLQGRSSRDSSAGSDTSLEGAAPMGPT
# [19] = stronger effect = lower value, cell number ratio, induced over uninduced
# [20] = measured here: relative caspase fold change +Dox/-Dox
# [21] = measured here: total cells with miR-34 induction, stronger effect = lower value
# [22] = measured here: total cells without miR-34 induction
# [23] = MELAS cybrid survival, CellTiter-Glo 48 h, stronger effect = higher value
# [24] = Rieske KO mouse fibroblast survival, CellTiter-Glo 72 h
structure (smiles),measurement,setting,value
Clc1ccc(Nc2nnc(Cc3ccncc3)c3ccccc23)cc1,parasite load remaining,[1],24.4% (inactive)
same,viability,[1],144%
same,nuclear beta-catenin stimulation,[2]; at 10 µM,-2.6% (inactive)
same,nuclear beta-catenin stimulation,"[2]; stimulation, at 2 µM",-0.4%
same,insulin secretion stimulation,[3],9.3% (inactive)
same,viability decrease,[4],76.2% (active)
same,tube area decrease,[5],104% (active)
same,GLP1 secretion stimulation,[6],-2.6% (inactive)
same,inhibition of viability,[7],36% (inactive)
same,viability decrease (inhibition),[8],51.3% (active)
same,viability decrease (inhibition),[9],35.7% (inactive)
same,AC50,[10],16.6 µM (active)
same,outcome,[11],inactive
same,outcome,[12],inactive
same,fold change,[13]; [19],0.99 (inactive) and 0.927 (inactive)
same,fold change,[13]; [20],0.974 and 0.999
same,cell count,[13]; [21],4800 and 8110
same,cell count,[13]; [22],4850 and 8750
same,z-score,[14]; [23],-0.464 (inactive) and -0.665 (inactive) and -0.288 (inactive)
same,z-score,[14]; [24],0.486 and -0.638 and 0.713
same,viability,"[15]; at 0.000305 µM, OCI-C5x cells, with rucaparib 10 µM, 100% = cells with rucaparib alone",121% (inactive)
same,viability,"[15]; at 0.000305 µM, OCI-C5x cells, without rucaparib",86.5% (active)
same,viability,"[15]; at 0.000305 µM, OCI-P5x cells, with rucaparib 20 µM, 100% = cells with rucaparib alone",94.6% (active)
same,viability,"[15]; at 0.000305 µM, OCI-P5x cells, without rucaparib",89.3% (active)
same,viability,"[15]; at 0.00122 µM, OCI-C5x cells, with rucaparib 10 µM, 100% = cells with rucaparib alone",125% (inactive)
same,viability,"[15]; at 0.00122 µM, OCI-C5x cells, without rucaparib",97.1% (active)
same,viability,"[15]; at 0.00122 µM, OCI-P5x cells, with rucaparib 20 µM, 100% = cells with rucaparib alone",102% (inactive)
same,viability,"[15]; at 0.00122 µM, OCI-P5x cells, without rucaparib",94.6% (active)
same,viability,"[15]; at 0.00488 µM, OCI-C5x cells, with rucaparib 10 µM, 100% = cells with rucaparib alone",117% (inactive)
same,viability,"[15]; at 0.00488 µM, OCI-C5x cells, without rucaparib",98.5% (active)
same,viability,"[15]; at 0.00488 µM, OCI-P5x cells, with rucaparib 20 µM, 100% = cells with rucaparib alone",99.2% (active)
same,viability,"[15]; at 0.00488 µM, OCI-P5x cells, without rucaparib",100% (inactive)
same,viability,"[15]; at 0.0195 µM, OCI-C5x cells, with rucaparib 10 µM, 100% = cells with rucaparib alone",121% (inactive)
same,viability,"[15]; at 0.0195 µM, OCI-C5x cells, without rucaparib",99.4% (active)
same,viability,"[15]; at 0.0195 µM, OCI-P5x cells, with rucaparib 20 µM, 100% = cells with rucaparib alone",102% (inactive)
same,viability,"[15]; at 0.0195 µM, OCI-P5x cells, without rucaparib",95.6% (active)
same,viability,"[15]; at 0.0781 µM, OCI-C5x cells, with rucaparib 10 µM, 100% = cells with rucaparib alone",114% (inactive)
same,viability,"[15]; at 0.0781 µM, OCI-C5x cells, without rucaparib",98.5% (active)
same,viability,"[15]; at 0.0781 µM, OCI-P5x cells, with rucaparib 20 µM, 100% = cells with rucaparib alone",101% (inactive)
same,viability,"[15]; at 0.0781 µM, OCI-P5x cells, without rucaparib",95.5% (active)
same,viability,"[15]; at 0.313 µM, OCI-C5x cells, with rucaparib 10 µM, 100% = cells with rucaparib alone",125% (inactive)
same,viability,"[15]; at 0.313 µM, OCI-C5x cells, without rucaparib",110% (inactive)
same,viability,"[15]; at 0.313 µM, OCI-P5x cells, with rucaparib 20 µM, 100% = cells with rucaparib alone",100% (inactive)
same,viability,"[15]; at 0.313 µM, OCI-P5x cells, without rucaparib",105% (inactive)
same,viability,"[15]; at 1.25 µM, OCI-C5x cells, with rucaparib 10 µM, 100% = cells with rucaparib alone",129% (inactive)
same,viability,"[15]; at 1.25 µM, OCI-C5x cells, without rucaparib",115% (inactive)
same,viability,"[15]; at 1.25 µM, OCI-P5x cells, with rucaparib 20 µM, 100% = cells with rucaparib alone",105% (inactive)
same,viability,"[15]; at 1.25 µM, OCI-P5x cells, without rucaparib",94.9% (active)
same,viability,"[15]; at 5 µM, OCI-C5x cells, with rucaparib 10 µM, 100% = cells with rucaparib alone",128% (inactive)
same,viability,"[15]; at 5 µM, OCI-C5x cells, without rucaparib",142% (inactive)
same,viability,"[15]; at 5 µM, OCI-P5x cells, with rucaparib 20 µM, 100% = cells with rucaparib alone",95.2% (active)
same,viability,"[15]; at 5 µM, OCI-P5x cells, without rucaparib",99.5% (active)
same,z-score,[16],1.34 (inactive)
O=c1[nH]c(=O)n([C@H]2C[C@H](O)[C@@H](CO)O2)cc1I,parasite load remaining,[1],42.1% (inactive) and 24.1% (inactive)
same,viability,[1],53.4% and 72.5%
same,nuclear beta-catenin stimulation,[2]; at 10 µM,-0.5% (inactive)
same,nuclear beta-catenin stimulation,"[2]; stimulation, at 2 µM",0.3%
same,insulin secretion stimulation,[3],0.4% (inactive)
same,viability decrease,[4],10.1% (inactive)
same,tube area decrease,[5],69.4% (active)
same,GLP1 secretion stimulation,[6],-0.6% (inactive)
same,inhibition of viability,[7],11.4% (inactive)
same,viability decrease (inhibition),[8],39.4% (inactive)
same,viability decrease (inhibition),[9],9.4% (inactive)
same,outcome,[10],inactive
same,outcome,[11],inactive
same,outcome,[17],inactive
same,outcome,[12],inactive
same,fold change,[13]; [19],0.955 (inactive) and 0.894 (inactive)
same,fold change,[13]; [20],1.48 and 1.08
same,cell count,[13]; [21],8120 and 9040
same,cell count,[13]; [22],8510 and 10100
same,z-score,[14]; [23],1.21 (inactive) and 1.8 (inactive)
same,z-score,[14]; [24],0.284 and 0.0835
same,remaining NAD,[18],10 nM (inactive)
same,z-score,[16],0.45 (inactive)
